From PubChem BioAssay AID602358 (National Center for Advancing Translational Sciences (NCATS), 2012)
Results filed as inconclusive are left out. Activity calls are given as the source filed them. Calls follow the shape of the dose curve; as a rule, active = well fitted inhibition curve with a large enough effect; inconclusive = small, poorly fitted or top-dose-only effect; inactive = flat fitted curve, though single readings scatter.

target: Luciferin 4-monooxygenase (Photinus pyralis) (UniProt P08659); experiment: FLuc inhibitory activity for the follow-up compounds in a biochemical assay with Km concentrations of substrate and 500microM CoASH; conditions: purified FLuc, Km substrates + 500 uM CoASH, luminescence; series mostly up to 57.5 µM
Sequence (P08659 whole entry, looked up): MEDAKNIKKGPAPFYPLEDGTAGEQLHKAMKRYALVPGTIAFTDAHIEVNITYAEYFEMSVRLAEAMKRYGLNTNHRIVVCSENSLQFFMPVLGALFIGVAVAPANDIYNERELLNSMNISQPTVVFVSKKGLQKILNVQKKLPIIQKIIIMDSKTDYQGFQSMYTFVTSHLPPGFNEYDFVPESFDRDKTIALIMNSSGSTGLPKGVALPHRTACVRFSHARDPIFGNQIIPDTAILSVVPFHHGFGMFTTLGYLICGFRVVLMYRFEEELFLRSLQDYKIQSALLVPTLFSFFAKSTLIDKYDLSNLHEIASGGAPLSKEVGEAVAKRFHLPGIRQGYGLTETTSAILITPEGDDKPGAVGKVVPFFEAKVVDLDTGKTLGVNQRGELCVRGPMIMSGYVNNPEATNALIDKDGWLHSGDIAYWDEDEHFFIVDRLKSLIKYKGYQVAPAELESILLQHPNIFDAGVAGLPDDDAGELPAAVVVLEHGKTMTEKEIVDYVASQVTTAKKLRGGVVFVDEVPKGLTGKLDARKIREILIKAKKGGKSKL
Description: NCGC Assay Overview: Firefly (Photinus pyralis) luciferase is one of the most commonly used transcriptional reporters. It is considered one of the more dynamically responsive reporters - that is, responsive to changes in reporter transcription - as it requires no post-translational modifications and is enzymatically active directly after protein synthesis (Wood, 1998). With no endogenous expression in mammalian cells and without the requirement of external excitation, it offers very little background signal, thus generally providing excellent signal to background for most assays. Previous profiling work to determine the prevalence of compounds that affect FLuc enzymatic activity (PubChem AID 411) identified that ~3% of the MLSMR library (then at ~72K) inhibited FLuc. […] Of the compounds identified in this profile that inhibited FLuc, 151 compounds were selected for further analysis, in an effort to better understand their mode of inhibiting FLuc. The assay described here was to determine the activity of the compounds in an FLuc assay that contained KM concentrations of substrates and 500uM CoASH.
NCGC Assay Protocol Summary: Reagents: 50mM Tris acetate, pH 7.5; 10mM Mg acetate; 10uM D-luciferin (Sigma #L9504); 10uM ATP; 0.01% Tween-20; 0.05% BSA; 10nM P. pyralis luciferase (Sigma #L9506); 500 uM CoASH Control compounds used were two known firefly luciferase inhibitors (3-(5-(3-chlorophenyl)-1,2,4-oxadiazol-3-yl)benzoic acid and 5-(2-fluorophenyl)-3-phenyl-1,2,4-oxadiazole), and DMSO. Three microliters containing firefly luciferase substrates in buffer (final concentrations: 50mM Tris acetate, pH 7.5, 10mM Mg acetate, 0.01% Tween-20, 0.05% BSA, 10uM D-luciferin, 10uM ATP, and 500 uM CoASH) are dispensed into each well of a Greiner white, solid-bottom 1536-well format plate using a flying reagent dispenser (FRD). These assay plates were then treated with 23nL of compound or DMSO using a Kalypsys pin tool, which allows for delivery of a 12-point intraplate titration of each compound to the assay plate (quantitative HTS), with a final compound concentrations ranging from approximately ~60uM to 0.3nM. One microliter of firefly luciferase in 500mM Tris-acetate buffer was then delivered by FRD to each well for a final enzyme concentration of 10nM. Luciferase activity was then measured using a ViewLux CCD imager (PerkinElmer), with an average exposure time of 2-30 seconds (2X binning, medium/high gain).

SMILES	Potency
O=C(O)c1cccc(NC(=O)c2ccccc2NC(=O)c2ccccc2F)c1	18300 nM (active)
CCOc1ccc2nc(NC(=O)c3cccnc3)sc2c1	1300 nM (active)
O=C(Cc1ccccc1)Nc1ccc(C(=O)Nc2ccccc2C(=O)O)cc1	9190 nM (active)
CCc1noc(C)c1C(=O)Nc1nc2ccc(OC)cc2s1	13000 nM (active)
COc1ccc(NS(=O)(=O)c2cccc(C(=O)Nc3ccccc3C(=O)O)c2)cc1	inactive
O=C(O)c1cccc(NC(=O)c2cccc(NC(=O)C3CCCO3)c2)c1 (stereo not given)	18300 nM (active)
CC(C)C(=O)Nc1cccc(C(=O)Nc2ccccc2C(=O)O)c1	7300 nM (active)
O=C(O)c1ccc(NC(=O)c2ccccc2NC(=O)c2cccc(Br)c2)cc1	7300 nM (active)
CC(=O)Oc1ccc(C(=O)Nc2ccccc2C(=O)Nc2ccc(C(=O)O)cc2)cc1	1460 nM (active)
Cc1ccc(C(=O)Nc2ccc(C(=O)O)cc2)cc1S(=O)(=O)Nc1ccccc1	inactive
CCOc1ccc2nc(NC(=O)c3ccccc3)sc2c1	206 nM (active)
O=C(O)c1ccc(NC(=O)c2ccccc2NC(=O)c2ccccc2Cl)cc1	16300 nM (active)
O=C(COC(=O)c1ccccc1[N+](=O)[O-])c1ccc2c(c1)OCO2	2.3 nM (active)
O=C(Nc1ccccc1C(=O)O)c1cc(S(=O)(=O)Nc2ccccc2)ccc1Cl	inactive
COc1ccc(C(=O)Nc2ccccc2C(=O)N/N=C/c2ccc(O)c(OC)c2)cc1	3.7 nM (active)
Nc1ccccc1C(=O)Nc1cccc(C(=O)O)c1	18300 nM (active)
Cc1ccc(NS(=O)(=O)c2ccc(Cl)c(C(=O)Nc3cccc(C(=O)O)c3)c2)cc1	inactive
Nc1cccc(-c2nc3ccc(N)cc3s2)c1	146 nM (active)
CC(C)(C)C(=O)Nc1ccc(-c2nc3ccccc3s2)cc1	10.3 nM (active)
COc1ccc(C(=O)Nc2ccccc2C(=O)Nc2ccccc2C(=O)O)cc1	116 nM (active)

SMILES	Potency
Cc1ccc(C(=O)Nc2cccc(C(=O)O)c2)cc1S(=O)(=O)N1CCCC1	5170 nM (active)
O=C(Nc1cccc(-c2nc3ccccc3s2)c1)c1cc(-n2cnnc2)ccc1Cl	3660 nM (active)
COc1ccc2nc(NC(=O)c3cnccn3)sc2c1	919 nM (active)
CN(C)S(=O)(=O)c1ccc(C(=O)Nc2ccccc2C(=O)O)cc1	9190 nM (active)
Cc1ccc2sc(-c3ccc(NC(=O)c4cc(-n5cnnc5)ccc4Cl)cc3)nc2c1	1630 nM (active)
COc1ccc2nc(NC(=O)c3cccc(S(=O)(=O)N4CCOCC4)c3)sc2c1	14600 nM (active)
CC(C)CC(=O)Nc1cccc(C(=O)Nc2ccccc2C(=O)O)c1	13000 nM (active)
O=C(O)c1ccc(NC(=O)c2ccccc2NC(=O)c2ccccc2Br)cc1	16300 nM (active)
CCOc1ccc(C(=O)Nc2ccccc2C(=O)O)cc1	410 nM (active)
Cc1ccc(C(=O)O/N=C(\N)c2ccccn2)cc1	9.2 nM (active)
Cc1ccc(C(=O)O/N=C(\N)c2ccccn2)c(Cl)c1	4.6 nM (active)
COc1ccc2nc(NC(=O)c3nc(S(=O)(=O)Cc4ccc(C)cc4)ncc3Cl)sc2c1	2060 nM (active)
CCOc1ccc2nc(NC(=O)Cc3cccs3)sc2c1	5800 nM (active)
O=C(Nc1ccccc1C(=O)O)c1cccc(NC(=O)c2ccccc2Cl)c1	14600 nM (active)
COc1ccc(C(=O)Nc2ccccc2-c2nc3ccccc3s2)c(OC)c1	inactive
O=C(O)c1cccc(NC(=O)c2ccccc2NC(=O)c2ccco2)c1	20600 nM (active)
O=C(Nc1ccccc1C(=O)O)c1cc(S(=O)(=O)NCc2ccccc2)ccc1Cl	inactive
CCOc1ccc2nc(NC(=O)c3ccccn3)sc2c1	163 nM (active)
Cc1ccc2nc(-c3ccc(N)cc3)sc2c1	32.6 nM (active)
C/C(=N\NC(=O)c1ccccc1NC(=O)c1ccc(Cl)cc1)c1ccncc1	4.6 nM (active)
